Among the data in PubChem BioAssay are composite z-score and z-score values, retold here.

Assay [1] can be described thus: compounds binding Alexa647 anti-His antibody – biochemical, small-molecule microarray, 635 nm fluorescence, artefact control for SMM control protein annotation, primary screen (AID 1128).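 Further: score merges feature fluorescence with signal-to-noise for each printed compound spot.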 The conditions noted are these: higher = more signal.
Assay [2] concerns Human papillomavirus type 1a E7 protein (residues 1-88). Nature of the assay: HPV1a E7 small-molecule binders, primary screen, biochemical, small-molecule microarray, residues 1-88, 635 nm (AID 1129). The conditions noted are these: small-molecule microarray binding, fluorescence 635 nm; higher = more signal.
Assay [3] addresses Focal adhesion kinase 1 (Homo sapiens) (UniProt Q05397). Nature of the assay: PTK2 protein binding on printed compound slides – biochemical, small-molecule microarray, 635/667 nm fluorescence, BSA, DTT, primary screen (AID 1130).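 Further: composite of spot emission at 667 nm and signal to noise over triplicate slides.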 The conditions noted are these: 635 nm fluorescence, higher = more signal.
For assay [4], the system named is Fibrinogen (Alexa647-labelled). Nature of the assay: Alexa647-fibrinogen binding to printed small molecules – biochemical, small-molecule microarray, 635/667 nm fluorescence, artefact control for SMM control-protein annotation, profiling panel (AID 1131).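 Further: z-score merges 667 nm fluorescence with per-spot signal-to-noise over triplicate slides.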 Particulars: fibrinogen-A647 binding fluorescence, higher = more signal.
Assay [5] concerns the target Follistatin (Homo sapiens) (UniProt P19883). Nature of the assay: FST protein binding to printed compounds – biochemical, small-molecule microarray, 635/667 nm fluorescence, primary screen (AID 1132). Particulars: 635 nm fluorescence, higher = more signal.
The target in assay [6] is Fibroblast growth factor 2 (Homo sapiens) (UniProt P09038). Put plainly: basic fibroblast growth factor binding to printed compounds – biochemical, small-molecule microarray, 635/667 nm fluorescence, primary screen (AID 1133). Particulars: FGF2, fluorescence 635/667, higher = more signal.
Sequence of Fibroblast growth factor 2 (Homo sapiens) (P09038 whole entry, looked up): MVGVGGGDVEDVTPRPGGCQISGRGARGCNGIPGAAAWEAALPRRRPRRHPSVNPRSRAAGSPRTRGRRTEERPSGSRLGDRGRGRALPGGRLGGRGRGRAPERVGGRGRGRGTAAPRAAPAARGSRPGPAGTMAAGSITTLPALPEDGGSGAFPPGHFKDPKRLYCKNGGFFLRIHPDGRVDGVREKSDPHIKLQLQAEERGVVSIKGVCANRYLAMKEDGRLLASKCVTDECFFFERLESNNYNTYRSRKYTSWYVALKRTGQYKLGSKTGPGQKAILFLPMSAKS
A short description of assay [7]: JC-1 mitochondrial potential readout, lung cancer cells – cell-based, A549, JC-1 fluorescence, basal, 24 h, 100 nL, profiling panel (AID 1138).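 Further: A549 lung adenocarcinoma cells under basal conditions with no added stimulus; test concentration not given here.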 The conditions noted are these: higher = more signal.
A further assay relates to Lefty1. Put plainly: Lefty1 protein binding to printed compounds – biochemical, small-molecule microarray, 635/667 nm fluorescence, primary screen (AID 1139). The conditions noted are these: fluorescence 635/667, higher = more signal.
Assay [8] relates to wheat germ agglutinin (Triticum aestivum), Alexa647-labelled. Nature of the assay: Alexa647-WGA lectin binding to printed small molecules – biochemical, small-molecule microarray, 635/667 nm fluorescence, artefact control for SMM control-protein annotation, profiling panel (AID 1140).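 Further: score merges 667 nm feature emission with signal to noise over triplicate slides.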 The conditions noted are these: WGA-A647 binding, 635 nm fluorescence, higher = more signal.
In assay [9] the target is Luciferin 4-monooxygenase (Photinus pyralis) (UniProt P08659). Put plainly: inhibition of purified Photinus pyralis luciferase – biochemical, luminescence, purified enzyme, 2006 set, primary screen (AID 1141).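 Further: cell-free assay with purified firefly luciferase at 100 ng per well in PBS; test concentration not given here.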 The conditions noted are these: purified firefly luciferase, SteadyGlo luminescence, 30 min; higher = more signal, called active from +8 up or from −8 down.
Sequence of Luciferin 4-monooxygenase (Photinus pyralis) (P08659 whole entry, looked up): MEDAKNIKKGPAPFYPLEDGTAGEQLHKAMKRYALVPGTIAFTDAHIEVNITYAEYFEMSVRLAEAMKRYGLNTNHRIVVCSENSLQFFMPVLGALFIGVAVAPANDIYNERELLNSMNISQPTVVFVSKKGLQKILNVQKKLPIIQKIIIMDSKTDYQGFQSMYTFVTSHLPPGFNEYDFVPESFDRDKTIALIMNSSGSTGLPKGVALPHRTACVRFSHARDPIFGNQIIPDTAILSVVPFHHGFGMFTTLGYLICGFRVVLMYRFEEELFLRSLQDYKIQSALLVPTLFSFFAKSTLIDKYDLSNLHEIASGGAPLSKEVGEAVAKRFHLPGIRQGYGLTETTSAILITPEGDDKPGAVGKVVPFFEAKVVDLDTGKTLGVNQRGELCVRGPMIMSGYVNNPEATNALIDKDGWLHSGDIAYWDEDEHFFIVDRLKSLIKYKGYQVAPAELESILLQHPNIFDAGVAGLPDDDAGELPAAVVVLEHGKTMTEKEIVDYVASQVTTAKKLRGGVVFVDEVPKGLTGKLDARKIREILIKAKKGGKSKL
Assay [10] deals with Wnt5a (protein binding on small-molecule microarray). Nature of the assay: small molecules binding Wnt5a protein – biophysical, small-molecule microarray, 635/667 nm fluorescence, primary screen (AID 1142).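 Further: fluorescence read at 667 nm with signal to noise per printed feature.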 The conditions noted are these: 635 nm fluorescence, higher = more signal.
A short description of assay [11]: ATP-based viability of Huh7 replicon cells – cell-based, CellTiter-Glo luminescence, basal, 48 h, cytotoxicity control for HCV replication inhibitor project, primary screen (AID 1143).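 Further: Huh7 hepatoma cells carrying a hepatitis C replication reporter with no stimulus; test concentration not given here.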 Particulars: higher = more signal, called active from +8 up or from −8 down. (In antiviral work, replicon cells carry a viral genome segment that copies itself.)
The nature of assay [12]: Pseudomonas biofilm growth suppression – PAO1 strain, BacTiter-Glo luminescence, LB-PBS, primary screen (AID 1144). The conditions noted are these: P. aeruginosa PAO1 biofilm, 12 h, higher = more signal.
The nature of assay [13]: basal CRE-LacZ reporter activity in PC12 – cell-based, unstimulated, primary screen (AID 1145). The conditions noted are these: no forskolin, luminescence, 4.5 h, higher = more signal, called active from +8 up or from −8 down.
A short description of assay [14]: forskolin-driven CRE-LacZ activity in PC12 – cell-based, CRE-LacZ reporter, forskolin-stimulated, primary screen (AID 1146).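 Further: PC12 cells with 6xCRE LacZ reporter stimulated by forskolin 10 µM; beta-galactosidase reporter signal reflecting CREB driven transcription.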 The conditions noted are these: luminescence, 4.5 h, higher = more signal, called active from +8 up or from −8 down.
The target in assay [15] is Streptavidin (Streptomyces avidinii) (UniProt P22629). Put plainly: compounds binding control protein streptavidin – biophysical, small-molecule microarray, 635/667 nm fluorescence, artefact control for SMM compound annotation, primary screen (AID 1147).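 Further: signal reflects streptavidin binding to arrayed compounds as a control protein.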 The conditions noted are these: higher = more signal.
Sequence of Streptavidin (Streptomyces avidinii) (P22629 whole entry, looked up): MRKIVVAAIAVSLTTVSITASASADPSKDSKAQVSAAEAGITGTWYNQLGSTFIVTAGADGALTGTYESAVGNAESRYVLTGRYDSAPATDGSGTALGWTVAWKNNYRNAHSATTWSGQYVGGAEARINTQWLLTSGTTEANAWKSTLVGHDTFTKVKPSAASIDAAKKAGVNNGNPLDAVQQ
The nature of assay [16]: probe aInhba binding on compound microarray – biochemical, small-molecule microarray, 635/667 nm fluorescence, primary screen (AID 1148).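 Further: score merges 667nm spot fluorescence with signal-to-noise for antibody binding to printed compounds.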 Particulars: higher = more signal.
Assay [17] has as its target Torsin-1A (Homo sapiens) (UniProt O14656). Nature of the assay: TOR1A wild-type binding on microarray – cell lysate, small-molecule microarray, lysate, 635/667 nm, primary screen (AID 1149). Particulars: COS7 hTOR1A-WT lysate, 635 nm fluorescence, higher = more signal.
The target is the same in assay [18]. Put plainly: torsin A mutant lysate binding on microarrays – cell lysate, small-molecule microarray, COS7 lysate, 635/667 nm fluorescence, primary screen (AID 1150).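 Further: score pools 667 nm emission and signal to noise measuring lysate protein binding.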 Particulars: COS7 hTOR1A mutant lysate, 635 nm fluorescence, higher = more signal.
Assay [19] has as its system Sonic hedgehog protein (Shh). Nature of the assay: Sonic hedgehog microarray binding compounds – biochemical, small-molecule microarray, 635/667 nm fluorescence, primary screen (AID 1151).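 Further: Shh protein binding to compounds spotted on small-molecule microarray slides; score combines spot fluorescence intensity with signal-to-noise across triplicate slides.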 The conditions noted are these: 635 nm fluorescence, higher = more signal.

Activity calls are given as the source filed them. Unless noted, how the calls were made is not given here.

Sequence of Follistatin (Homo sapiens) (P19883 whole entry, looked up): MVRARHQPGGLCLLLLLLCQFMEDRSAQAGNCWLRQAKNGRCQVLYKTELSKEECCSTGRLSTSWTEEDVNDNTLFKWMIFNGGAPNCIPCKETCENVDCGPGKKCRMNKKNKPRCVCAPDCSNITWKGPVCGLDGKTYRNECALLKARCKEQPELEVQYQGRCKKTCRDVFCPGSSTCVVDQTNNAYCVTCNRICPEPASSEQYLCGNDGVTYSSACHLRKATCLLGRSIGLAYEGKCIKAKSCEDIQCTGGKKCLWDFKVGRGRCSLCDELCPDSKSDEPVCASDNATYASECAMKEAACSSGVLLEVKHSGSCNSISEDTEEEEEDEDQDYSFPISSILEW
Sequence of Torsin-1A (Homo sapiens) (O14656 whole entry, looked up): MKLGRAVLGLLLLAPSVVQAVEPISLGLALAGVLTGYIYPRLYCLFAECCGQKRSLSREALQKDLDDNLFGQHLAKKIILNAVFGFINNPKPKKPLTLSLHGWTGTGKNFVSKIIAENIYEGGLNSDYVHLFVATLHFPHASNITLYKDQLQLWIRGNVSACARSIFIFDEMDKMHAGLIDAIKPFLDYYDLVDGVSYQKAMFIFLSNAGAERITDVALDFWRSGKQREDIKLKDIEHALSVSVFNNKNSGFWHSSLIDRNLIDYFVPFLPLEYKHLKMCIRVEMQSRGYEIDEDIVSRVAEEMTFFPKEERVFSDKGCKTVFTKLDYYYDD
Sequence of Focal adhesion kinase 1 (Homo sapiens) (Q05397 whole entry, looked up): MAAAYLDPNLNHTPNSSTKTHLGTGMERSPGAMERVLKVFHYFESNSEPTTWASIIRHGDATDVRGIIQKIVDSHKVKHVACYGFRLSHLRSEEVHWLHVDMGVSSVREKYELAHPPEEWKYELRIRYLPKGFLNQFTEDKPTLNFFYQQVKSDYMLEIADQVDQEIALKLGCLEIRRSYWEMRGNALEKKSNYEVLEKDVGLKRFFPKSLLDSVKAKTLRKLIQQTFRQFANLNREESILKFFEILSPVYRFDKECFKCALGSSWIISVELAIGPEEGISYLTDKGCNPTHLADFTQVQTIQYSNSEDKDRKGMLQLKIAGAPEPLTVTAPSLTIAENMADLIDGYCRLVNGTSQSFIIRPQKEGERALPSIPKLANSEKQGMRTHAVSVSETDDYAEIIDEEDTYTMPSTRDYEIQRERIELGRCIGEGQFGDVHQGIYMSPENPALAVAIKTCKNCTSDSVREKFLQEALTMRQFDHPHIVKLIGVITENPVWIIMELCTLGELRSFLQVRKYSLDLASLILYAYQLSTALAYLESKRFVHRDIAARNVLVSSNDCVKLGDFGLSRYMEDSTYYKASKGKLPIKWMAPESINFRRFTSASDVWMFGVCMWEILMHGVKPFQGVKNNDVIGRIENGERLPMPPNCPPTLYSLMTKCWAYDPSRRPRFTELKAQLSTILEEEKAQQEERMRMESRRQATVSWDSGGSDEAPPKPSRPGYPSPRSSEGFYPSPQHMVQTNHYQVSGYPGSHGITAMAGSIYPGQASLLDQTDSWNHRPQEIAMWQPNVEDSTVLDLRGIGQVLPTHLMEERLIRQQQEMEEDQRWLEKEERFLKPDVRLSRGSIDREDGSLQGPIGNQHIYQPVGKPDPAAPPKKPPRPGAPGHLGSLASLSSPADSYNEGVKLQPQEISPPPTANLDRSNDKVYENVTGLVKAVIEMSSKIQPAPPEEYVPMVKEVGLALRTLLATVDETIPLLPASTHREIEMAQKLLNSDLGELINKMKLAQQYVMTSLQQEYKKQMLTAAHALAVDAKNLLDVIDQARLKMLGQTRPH

On to `C=C(C(=O)CC[C@H](OC(=O)c1cccnc1)c1ccc(CO)o1)C(C)C`, for which the composite z-score in assay [1] is -0.109; in assay [2], 1.09; in [3] it was -0.22; in [4] it was 0.88; in assay [5] it was 0.886; in assay [6], 0.962. The composite z-score in the assay with Lefty1 was determined as 1.04; in assay [8], 0.884; in assay [10], 0.159; in assay [15], 0.441; in assay [16] it was 0.228; with Torsin-1A (Homo sapiens) [17] it was 0.684. The composite z-score with Torsin-1A (Homo sapiens) [18] worked out at 0.449; in assay [19], 1.79. Moreover, the z-score in assay [7] is -0.559; in [9], -1.55 (inactive); in [11], 0.3 (inactive); in assay [12], 0.232 (inactive); in assay [13] it was 0.48 (inactive); in assay [14] it was 1.17 (inactive).
Regarding `C=C[C@@H](C)[C@H](OC(=O)Nc1ccc(SC)cc1)c1ccc(OCCO)cc1`, the composite z-score in assay [1] was -0.0489; in [2], -0.784; in [3], 0.31; in assay [4] it was -1.64; in assay [5] it was 0.229; in assay [6] it was -0.549. Besides, the composite z-score with Lefty1 is 0.0878; in [8], 0.782; in assay [10], -0.403; in assay [15], -0.936; in [16], -0.259; with Torsin-1A (Homo sapiens) [17] it was -0.582. Further, the composite z-score is 0.695 with Torsin-1A (Homo sapiens) [18] and 0.182 in assay [19]. The z-score is -0.497 in assay [7]; -4.77 (inactive) in assay [9]; -0.957 (inactive) in [11]; -1.37 (inactive) in [12]; 0.861 (inactive) in assay [13]; -0.97 (inactive) in assay [14].
On to `COc1cc(CO)cc(I)c1O[C@H]1C=C(C(=O)NCCO)C[C@@H](NCc2ccccc2F)[C@@H]1O`, for which the composite z-score in assay [1] came out at 0.271; in assay [2], 1.17; in assay [3], 0.0691; in assay [4], 0.124; in assay [5], 0.347; in assay [6] it was 0.974. Also, the composite z-score is 1.19 with Lefty1; 0.278 in assay [8]; -0.145 in assay [10]; -0.0401 in [15]; -0.128 in assay [16]; 0.235 with Torsin-1A (Homo sapiens) [17]. Further, the composite z-score with Torsin-1A (Homo sapiens) [18] was -0.175; in assay [19] it was 0.485. The z-score was 1.72 in assay [7]; -0.0791 (inactive) in [9]; -0.466 (inactive) in [11]; -0.251 (inactive) in assay [12]; 9.26 (active) in assay [13]; -1.22 (inactive) in [14].
Turning to `COCCOC(=O)N1C(=O)[C@@]2(c3cc(C#CC4=CCCCC4)ccc31)[C@H](c1ccccc1OCCO)N1[C@H](c3ccccc3)[C@H](c3ccccc3)OC(=O)[C@H]1[C@@H]2C(=O)N1CCc2cc(OC)c(OC)cc2C1`, the composite z-score in assay [1] turned out to be 0.891; in assay [2], 1.2; in assay [3] it was 0.204; in assay [4], 0.764; in assay [5], 1.28; in [6], 0.917. The composite z-score is 0.555 in the assay with Lefty1; 0.441 in assay [8]; 0.316 in assay [10]; -0.0953 in assay [15]; -0.305 in assay [16]; -0.148 with Torsin-1A (Homo sapiens) [17]. Further, the composite z-score in the assay with Torsin-1A (Homo sapiens) [18] was 0.536; in assay [19], 1.79. Besides, the z-score in assay [7] was -0.682; in assay [9] it was -1.97 (inactive); in assay [11] it was -1.93 (inactive); in assay [12], -0.455 (inactive); in assay [13], 1.03 (inactive); in assay [14], 0.904 (inactive).
With `C=CCN1Cc2ccccc2C[C@@]2(N=C(c3ccc(OCCCO)cc3)O[C@H]2c2ccccc2)C1=O`, the composite z-score in [1] worked out at 0.69; in [2], 1.24; in [3], 0.649; in [4], 0.801; in assay [5] it was 0.749; in [6], 0.955. For the same compound, the composite z-score in the assay on Lefty1 is 0.0744; in [8], 0.98; in [10], 0.762; in assay [15] it was 0.0967; in assay [16], 0.0471; with Torsin-1A (Homo sapiens) [17], 0.233. Moreover, the composite z-score in the assay with Torsin-1A (Homo sapiens) [18] was found to be 0.983; in assay [19] it was 1.05. Moreover, the z-score in assay [7] was 0.943; in assay [9] it was -0.668 (inactive); in assay [11], -5.03 (inactive); in assay [12], -0.8 (inactive); in assay [13], -0.23 (inactive); in assay [14], -1.51 (inactive).
